The supplement of paper PMC3334620
Whole data set: some 33,000 sequences, median “E-score (-0.5 to 0.5)” near -0.016, cut for the highest 2% near 0.32. The sample holds the highest values, similar sequences and a random draw of the others, so the mix is not that of the screen.

What follows are sequences tested against T1, Stp1 (UniProt B3LFK1) (assay: PBM E-score (8-mer binding enrichment) (E-score (-0.5 to 0.5)); higher = stronger / more preferred TF binding). Conditions: protein concentration: 200 nM; construct: GST-full length.
T1 sequence: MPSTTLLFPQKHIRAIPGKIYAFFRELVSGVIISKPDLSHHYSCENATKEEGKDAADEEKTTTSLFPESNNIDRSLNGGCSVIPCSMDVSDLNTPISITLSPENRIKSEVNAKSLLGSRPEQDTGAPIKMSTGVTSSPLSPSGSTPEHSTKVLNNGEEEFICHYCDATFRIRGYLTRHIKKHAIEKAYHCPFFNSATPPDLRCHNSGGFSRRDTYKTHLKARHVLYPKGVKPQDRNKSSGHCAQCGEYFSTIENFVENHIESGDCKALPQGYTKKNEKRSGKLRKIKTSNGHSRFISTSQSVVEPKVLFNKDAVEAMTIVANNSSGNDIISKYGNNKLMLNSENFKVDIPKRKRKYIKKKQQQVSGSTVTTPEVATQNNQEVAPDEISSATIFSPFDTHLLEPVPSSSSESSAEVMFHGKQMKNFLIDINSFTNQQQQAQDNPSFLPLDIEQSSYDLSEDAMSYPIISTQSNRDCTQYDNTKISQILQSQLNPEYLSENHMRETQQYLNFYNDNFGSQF
Method: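 Universal 'all 10-mer' protein binding microarrays (Agilent AMADID 015681) probed with GST-tagged S. cerevisiae TFs (full-length or DBD) made by in vitro transcription/translation (PURExpress), about 100-200 nM. Bound TF was detected with fluorescent anti-GST. Each ungapped 8-mer (which stands for itself and its reverse complement) is scored by the PBM enrichment score (E-score), a modified Wilcoxon-Mann-Whitney statistic from -0.5 to +0.5, computed with the Universal PBM Analysis Suite. Scale: above 0.35 generally sequence-specific binding.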

| Sequence | PBM E-score |
| --- | --- |
| GGCCGCAA | 0.131 |
| AATGTCAC | 0.136 |
| CCGGCGTA | 0.0906 |
| CAAGTGAA | 0.00842 |
| ACTGCGGA | 0.0949 |
| CCCGCGCA | -0.0346 |
| CTAGAGAA | 0.23 |
| TCGTACAA | 0.157 |
| GGGCATGA | -0.0369 |
| GCACGGGC | 0.19 |
| GCCGCAGC | 0.394 |
| ACCGTGCC | 0.313 |
| AAATGCCT | 0.285 |
| AGGATATG | 0.0335 |
| CGCCGCCC | 0.346 |
| ACGTTTAA | 0.12 |
| AGGCAACA | 0.143 |
| CCCGCAGC | -0.123 |
| ACGCCTTC | 0.204 |
| AAATGCAA | 0.0071 |
| CGCGGCCA | 0.269 |
| ACGCGGTA | 0.0505 |
| CACCTTTA | -0.0604 |
| CGCCTTTA | 0.129 |

| Sequence | PBM E-score |
| --- | --- |
| GAGCGGCA | 0.44 |
| CGGACCGA | 0.0676 |
| CTGCGCTC | -0.214 |
| ACGGCAAT | 0.45 |
| AAGAGTAC | -0.0411 |
| GTGCGGGA | 0.041 |
| ACGGGTTG | -0.0319 |
| GAGGCGGA | -0.00688 |
| ACACGGGT | 0.202 |
| CAGCGGCG | 0.34 |
| GAAGCGCC | 0.337 |
| CGCGCTAA | 0.227 |
| CCCTTGTA | -0.178 |
| TAAGTCAA | -0.0101 |
| ACGGTCTC | -0.041 |
| ACAAATGC | 0.155 |
| ACAGATAG | -0.0308 |
| AGCCTTCA | 0.108 |
| CGGCGGCC | 0.214 |
| CCATAAAG | -0.0597 |
| TCGGCGAA | -0.0263 |
| AGCCTCGA | -0.172 |
| CGAGGCGA | 0.289 |
| TAATAGTA | 0.24 |

| Sequence | PBM E-score |
| --- | --- |
| AAACGGGT | 0.188 |
| CACCGTAA | 0.00961 |
| AGTTCGCC | 0.159 |
| AGCCCCTG | -0.353 |
| ACTCGGCA | 0.324 |
| GAGAACAA | 0.145 |
| CCTACGGA | -0.13 |
| CTGCATTC | -0.111 |
| GAAGGTGA | 0.0707 |
| ATTCCTAC | 0.0636 |
| GCCGTGGA | 0.402 |
| GCGATGCA | -0.156 |
| GGACTACC | -0.286 |
| AGGCAAAC | 0.118 |
| ACGAGGCT | 0.323 |
| AATCGCCG | 0.431 |
| CGGCTTGC | 0.37 |
| CCGCCACG | 0.0257 |
| AGACGGCA | 0.449 |
| AGGCATGA | -0.0157 |
| ACCGGCAT | 0.0121 |
| ATCACGGA | -0.0235 |
| AGGGCAAA | 0.0608 |
| ACTGTGAA | 0.0195 |

| Sequence | PBM E-score |
| --- | --- |
| CTCAATTC | 0.0345 |
| TACTAGGA | -0.15 |
| GACTATCC | -0.178 |
| CTGCTGCA | -0.169 |
| ATCGCCTG | -0.135 |
| AGTCGAAC | -0.146 |
| AAGGCACC | 0.402 |
| ACACACGT | 0.0897 |
| GCCGCCAC | 0.0605 |
| CCGCGCCA | 0.252 |
| CGGCGAAG | 0.292 |
| ATCTACAC | 0.0776 |
| CATAGTCA | -0.195 |
| GCGCCGAA | 0.389 |
| CGCGGCGA | 0.451 |
| GCCGTTTA | 0.443 |
| ATGGCATA | 0.226 |
| CTGCCGAA | 0.127 |
| ATCGCGCG | 0.235 |
| CTTGCTTA | -0.203 |
| AACGGCAG | 0.384 |
| CACACTCA | 0.0928 |
